# Test results as given in PubChem BioAssay (NCI).
# About 83,000 compounds went through this panel and 20% of them were active in at least one assay; those are over-represented in the sample as a whole.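 Each cell line was grown in a 96-well plate and treated with one concentration of compound for 48 hours. Values below 10 were considered active.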 The source made the active and inactive calls.
# System: T-47D breast
# Experiment: NCI-60 one-dose screen, 48 h (100 = growth as untreated, 0 = no growth, -100 = all killed)
# Conditions: 10 µM
row,Compound,growth
1,CCOc1ccc(Nc2nc3ccccc3nc2Nc2ccc(OCC)cc2)cc1,32.1% (inactive)
2,O=c1cc(-c2ccccc2)oc2cc(OCCCCNCc3ccccc3)cc(O)c12,-70.7% (active)
3,Cc1ccc(C(C)C)cc1NC(=O)c1ccccc1N(C)C,57.1% (inactive)
4,CCCCSc1nc(Nc2ccc(/C(C)=N/NC(N)=S)cc2)c(C#N)c(-c2ccc(F)cc2)n1,46.8% (inactive)
5,O=C(c1ccc(Cl)cc1)C1[C@H](c2ccccc2Br)[C@@H](c2ccccc2)NC12C(=O)Nc1ccccc12 (some centres not stated),48.6% (inactive)
6,CC(=O)c1ccc(NC(=O)NCn2c(=O)[nH]c3ccccc3c2=O)cc1,83% (inactive)
7,[2H]C([2H])([2H])Oc1ccc2ncc(C#Cc3cncc(C(=O)Nc4ccc(CN5CCN(C)CC5)c(C(F)(F)F)c4)c3)n2n1,-24.5% (active)
8,O=C1Nc2cc(Cl)ccc2/C1=C/c1ccc(OCc2ccc(Br)cc2F)cc1,-48.4% (active)
9,CCCCCCCCCCCCCCCCCCCC(=O)NCCc1c[nH]c2ccc(OC(=O)CCCC(=O)OCCOOCCOOCCOOCCOOCCOOCCOOCCOOCCOOCCOOCCOOCCOOCCOC)cc12,22.4% (inactive)
10,C[C@H]1[C@H](C)CC[C@]2(COC(=O)CCC(=O)NCC#CCN3CCNCC3)CC[C@]3(C)C(=CC[C@@H]4[C@@]5(C)CCCNC(C)(C)[C@@H]5CC[C@]43C)[C@H]12,40% (inactive)
11,COc1ccc2nc(Cl)c(-c3cc(-c4ccccc4)nc(N)n3)cc2c1,30.6% (inactive)
12,COc1ccc(CN2[C@H](C(=O)NCCCCCCC(=O)NO)Cc3c([nH]c4ccccc34)[C@H]2C2CC2)cc1,-10.3% (active)
